Compounds without any hit were thinned out: in the full panel of roughly 79,000, 15% have a hit. Values without a mark were called inactive. Calls of active or inactive are those of the source. No stated cut-off is given here; in the data, active means growth inhibition above about 70%; inactive means the rest.
How the values were obtained:
[1] = NCI Yeast Anticancer Drug Screen. Data for the rad50 strain (AID 155);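 further: 0% = growth of vehicle-only cultures of the same strain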; settings: S. cerevisiae rad50 strain growth inhibition; at 50.0 µM; active compounds read high
Summary of the method: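 Cells are treated with compound, grown, and their growth is then scored against vehicle-only cultures of the same repair-deficient yeast strain.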

[2] = NCI Yeast Anticancer Drug Screen. Data for the mec2-1 strain (AID 157); settings: S. cerevisiae mec2-1 strain, at 50.0 µM, active compounds read high
Summary of the method: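 Using mec2-1 yeast: add compound, measure growth, express inhibition versus vehicle-treated cultures.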

[3] = NCI Yeast Anticancer Drug Screen. Data for the sgs1 mgt1 strain (AID 161);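 further: 0% = growth of cultures given vehicle only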; settings: S. cerevisiae sgs1 mgt1 strain, at 50.0 µM, active compounds read high
Summary of the method: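 Growth of a repair-deficient yeast mutant was monitored after compound treatment and expressed as inhibition relative to vehicle-treated cultures.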

[4] = NCI Yeast Anticancer Drug Screen. Data for the cln2 rad14 strain (AID 165);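 further: 0% = growth equal to vehicle treated cultures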; settings: S. cerevisiae cln2 rad14 strain, at 50.0 µM, active compounds read high
Summary of the method: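 Yeast strain cln2 rad14, bearing defects in cell cycle control and DNA repair, serves as the test system; values reflect growth inhibition compared with vehicle.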

[5] = NCI Yeast Anticancer Drug Screen. Data for the bub3 strain (AID 167); settings: S. cerevisiae bub3 mutant strain, at 50.0 µM, active compounds read high
Summary of the method: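 Part of a panel of yeast mutants defective in DNA damage repair or cell cycle regulation. Each strain is grown with compound, and inhibition is calculated relative to solvent-treated cultures.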

[6] = NCI Yeast Anticancer Drug Screen. Data for the mlh1 rad18 strain (AID 175); settings: S. cerevisiae mlh1 rad18 strain growth inhibition; at 50.0 µM; active compounds read high
Summary of the method: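 Steps: expose repair-defective yeast to compound; measure growth; express inhibition against vehicle-treated controls.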

Compound	growth inhibition [1]	growth inhibition [2]	growth inhibition [3]	growth inhibition [4]	growth inhibition [5]	growth inhibition [6]
CC(C)C(=O)Nc1ccccc1	2.9%	-11.9%	2.7%	-25.6%	-13.6%	15.6%
CC1(C)C/C(=C\c2cccc(Cl)c2)C(=O)c2ccccc21	11.8%	16.6%	-0.75%	-12.8%	-5.65%	7.4%
CN1N=C(c2ccccc2)C(C(c2ccccc2[N+](=O)[O-])C2C(=O)N(C)N=C2c2ccccc2)C1=O (stereo unspecified)	46.8%	34.6%	8.5%	3.4%	-3.4%	-2.1%
CN1c2ccccc2N(C(=O)c2ccc([N+](=O)[O-])cc2)C(CC(=O)O)c2cccn21 (stereo unspecified)	2.6%	-30.9%	-15.8%	4.6%	-16.3%	3%
Cc1cccc(OS(=O)(=O)c2ccccc2)c1	34.6%	16.2%	36%	8.1%	-6.65%	24.8%
CC(=O)OCC1OC(n2cnc3c(N)ncnc32)C(Nc2ccc([N+](=O)[O-])cc2[N+](=O)[O-])C(OC(C)=O)C1OC(C)=O (stereo unspecified)	23.2%	4.4%	5.8%	17.9%	3.45%	21.8%
CC(C)(NC(=O)c1ccccc1)NC(=O)c1ccccc1	5.35%	-10.1%	-5.8%	-38.2%	5.55%	-6.35%
Nc1nc(N)c(N=Nc2ccc(S(=O)(=O)O)cc2)c(N)n1	-5.35%	-5.3%	4.25%	-21.1%	2%	10.5%
CC(C)CCC[C@@H](C)[C@H]1CC[C@@]2(C)[C@@H]3CC[C@@H]4C(=O)CC[C@]4(C)[C@H]3CC[C@]12C	31.3%	1.5%	41.5%	26.8%	1.6%	42.1%
O=C1NC(O)c2cccc(F)c2O1 (stereo unspecified)	20.4%	6.3%	43.4%	31.5%	6.7%	58.9%
FC(F)C(F)(F)N1c2ccccc2Sc2ccccc21	27.6%	-6.2%	19.9%	6.9%	27.1%	60.1%
O=c1[nH]nc(-c2ccc(Cl)cc2)[nH]1	9.35%	-4.25%	-3.85%	-30.1%	-5.8%	-3.9%
CCCCCCCCCCCCCCCO	0.45%	-20.4%	-2.45%	-7.35%	-7.25%	8.4%
CCCCCC(Oc1ccc(Cl)cc1)C(=O)OCC (stereo unspecified)	22.8%	9.1%	14.9%	1.45%	15%	17.2%
O=c1ccc2ccc(OP(=O)(O)O)cc2o1	-12.4%	-15.1%	11.4%	14.1%	-34.7%	19.6%
O=[N+]([O-])c1cc(C(F)(F)F)ccc1F	-16%	-15.2%	-2.3%	-25.8%	-12.4%	-0.15%
CC(=O)OCC1OC(Cl)C(OC(=O)C(Cl)(Cl)Cl)C(OC(C)=O)C1OC(C)=O (stereo unspecified)	2.8%	0.2%	-13.6%	-0.95%	-2.65%	-9.45%
COc1cc2ccc3c[n+](C)ccc3c2cc1OC	2.25%	-30.9%	-13.4%	-22.4%	-20.9%	-57.6%
NCC1(N2CCOCC2)C2CCCC21CNc1ccccc1 (stereo unspecified)	-37.2%	-46.1%	-16%	-4.65%	-35.1%	-21%
CN(C)Cc1cc(C(C)(C)C)cc(CNC2CCCCC2)c1O	-2.9%	-6.45%	-26.9%	-6.4%	-24.4%	19.9%
C=CCSc1nc2c(=O)[nH]cnc2n1C1OC(CO)C(O)C1O (stereo unspecified)	-7.35%	4%	-3.1%	-0.35%	-8.1%	-12.7%

Compound	growth inhibition [1]	growth inhibition [2]	growth inhibition [3]	growth inhibition [4]	growth inhibition [5]	growth inhibition [6]
COC(=O)C12C=CC(C1)n1c(=O)n(-c3ccccc3)c(=O)n12 (stereo unspecified)	-8.55%	7.25%	0.5%	-0.2%	4.4%	-2.9%
N#CC(C#N)N=Cc1ccncc1	14.2%	12.2%	-21.6%	-12.8%	-1.1%	-29.2%
Cc1ccc(SCCSc2ccc(C)cc2)cc1	17.7%	5.8%	3%	-5.7%	29.5%	39.5%
CC1CCC2C1(C)CCC1C2(C)CCC2(C)C3CC(C)(C)CCC3(C)CCC12C (stereo unspecified)	-9.45%	-35.8%	-12.8%	1.6%	-26.4%	-11.2%
O=c1[nH]cc(F)c(=O)n1-c1ccco1	42.6%	67.5%	79.8% (active)	-0.55%	52.2%	34.9%
O=[N+]([O-])c1ccc(N=Cc2ccccc2O)c(O)c1	21.9%	-4.05%	2.75%	-8.55%	20.8%	-2.05%
Cn1c(=O)c2c3ccccc3c(C(=O)c3ccccc3)n2c2ccccc21	38.4%	4.1%	27.4%	25.9%	-1.25%	34.4%
Cc1cc2[nH]c(=O)n(C3OC(CO)C(O)C3O)c2cc1C (stereo unspecified)	-15.2%	19.1%	2.4%	-33.2%	-7.6%	-4.4%
Nc1ccc2ccccc2c1N=Nc1ccc(/C=C/c2ccc(N=Nc3c(N)ccc4ccccc34)cc2S(=O)(=O)O)c(S(=O)(=O)O)c1	23.4%	18.2%	62%	7.1%	31.9%	53.4%
Cc1ccc(S(=O)(=O)N/N=C2/C(=O)N(c3ccc(Cl)cc3C)C(=O)C(=O)C2c2nc3ccccc3s2)cc1 (stereo unspecified)	0.85%	20.7%	1.85%	7.5%	-2.1%	11.2%
COc1c(CO)cc(C)cc1CO	4.15%	-0.5%	-6.95%	3.05%	-0.7%	0.5%
CC(C)CNC(=O)Nc1ccccc1C(F)(F)F	-6.5%	-8.4%	-23.6%	-4.55%	7.7%	-14.4%
CCN(CC)C(=O)CC1(O)CCCCC1	-9.7%	-11.2%	-3.15%	-9.65%	2.3%	4.2%
CCCNc1nc2c(c(=O)n(C)c(=O)n2C)n1C	-11.2%	0.1%	13.7%	-29.7%	23.1%	7.9%
O=C(Nc1ccccc1[N+](=O)[O-])C(=O)C(C(=O)c1ccccc1-c1ccccc1)C1OC(=O)c2ccccc21 (stereo unspecified)	10.9%	0.6%	6.05%	-51.4%	2.3%	9.55%
O=C1CCCCC/C1=C\O	2.8%	-12.1%	-10.6%	-11.9%	-23.9%	5.15%
O=C(Nc1ccc(Cl)cc1)Nc1ccc(Cl)nn1	-29.2%	7.85%	-10.1%	-39.8%	-6.8%	-1.85%
O=S(=O)([O-])Sn1c(-c2ccccc2)c[n+]2ccccc12	11.8%	5.55%	13.9%	14.2%	12.1%	10.8%
COc1ccc(/C(C#N)=C/c2ccc(N(C)CCC#N)cc2)cc1	28.2%	-24.1%	24.2%	-8.75%	15.2%	24.5%
C=CCCNC(=S)S	-1.15%	11.7%	6.1%	-2.9%	4%	-3.4%

— PubChem BioAssay (NCI)
